The campaign covered roughly 39,000 compounds. About 3,300 (8.5%) were called active. This is one part of a sample in which actives are shown more often than they occur.
system: HepG2; assay: cytotoxicity call (relative viability < 0.9); settings: 10 µM

**Q.** For `COc1ccc([C@@H]([C@H](Cc2ccccc2)OC(C)=O)N2C[C@@H](OC(C)=O)[C@@H]3C(=NO[C@H]3c3ccccc3)[C@@H]2Cc2ccccc2)cc1`, which cytotoxicity call is on record?
**A.** inactive

**Q.** How did the cytotoxicity call turn out when `C[C@@H]1CCCCO[C@@H](CN(C)C(=O)Nc2ccc(C(F)(F)F)cc2)[C@H](C)CN([C@@H](C)CO)C(=O)c2cc(NC(=O)Nc3ccc4c(c3)OCO4)ccc2O1` was run?
**A.** inactive

**Q.** With `C[C@@H]1CN([C@@H](C)CO)C(=O)c2cccc(NS(=O)(=O)c3cccs3)c2O[C@@H]1CN(C)Cc1ccc(-c2ccccc2)cc1` as the compound, how does the cytotoxicity call read?
**A.** active

**Q.** Which cytotoxicity call does the source give for `C[C@@H]1CN([C@H](C)CO)S(=O)(=O)c2ccc(-c3cccc(F)c3)cc2O[C@H]1CN(C)S(C)(=O)=O` here?
**A.** inactive

**Q.** `N#Cc1ccc(O)c(O)c1` was tested. Which cytotoxicity call did it give?
**A.** active

**Q.** How did the cytotoxicity call turn out when `C[C@H](CO)N1C[C@H](C)[C@@H](CN(C)S(=O)(=O)c2ccc(F)cc2)Oc2ccc(NC(=O)Cn3cnnn3)cc2CC1=O` was run?
**A.** inactive

**Q.** For `COc1ccc(S(=O)(=O)Nc2ccc3c(c2)C(=O)N([C@@H](C)CO)C[C@@H](C)[C@@H](CN(C)Cc2ccc(Cl)c(Cl)c2)O3)cc1`, which cytotoxicity call is on record?
**A.** active

**Q.** With `CCOC(=O)[C@H]1C/C=C/C[C@H](C(=O)OCC)C(=O)O[C@H]2[C@@H](OC)O[C@H](CO)[C@@H](OC(=O)Nc3ccc(Br)cc3)[C@@H]2OC1=O` as the compound, how does the cytotoxicity call read?
**A.** active

**Q.** `COc1ccc(NC(=O)N(C)C[C@@H]2Oc3c(NC(=O)Nc4cccc5ccccc45)cccc3C(=O)N([C@H](C)CO)C[C@@H]2C)cc1` was tested. Which cytotoxicity call did it give?
**A.** inactive

**Q.** How did the cytotoxicity call turn out when `CC[C@H](C#CCN1CCOCC1)OC(C)=O` was run?
**A.** inactive

**Q.** Which cytotoxicity call does the source give for `C[C@H]1CCCCO[C@H](CN(C)Cc2ccc(Cl)c(Cl)c2)[C@@H](C)CN([C@@H](C)CO)C(=O)c2cc(NS(C)(=O)=O)ccc2O1` here?
**A.** inactive

**Q.** With `C[C@H](CO)N1C[C@H](C)[C@H](CN(C)C(=O)Cc2ccccn2)Oc2cc(C#Cc3ccccc3)ccc2S1(=O)=O` as the compound, how does the cytotoxicity call read?
**A.** inactive

**Q.** Which cytotoxicity call does the source give for `C[C@H](CO)N1C[C@H](C)[C@H](CN(C)S(=O)(=O)c2ccc(F)cc2)OCCCC[C@H](C)Oc2ccc(NC(=O)Cc3ccccc3)cc2C1=O` here?
**A.** inactive

**Q.** How did the cytotoxicity call turn out when `COc1ccccc1[C@@H](NC(=O)C1CCN(CCOc2ccc(Cl)cc2Cl)CC1)c1ccccn1` was run?
**A.** inactive

**Q.** For `COc1ccc(S(=O)(=O)Nc2ccc3c(c2)CC(=O)N([C@H](C)CO)C[C@H](C)[C@@H](CN(C)C)O3)cc1`, which cytotoxicity call is on record?
**A.** inactive

**Q.** Which cytotoxicity call does the source give for `C[C@@H]1CN([C@H](C)CO)C(=O)c2c(c3ccccc3n2C)-c2ccccc2CO[C@H]1CN(C)C(=O)Nc1cccc(C(F)(F)F)c1` here?
**A.** inactive

**Q.** `COc1ccccc1C(=O)Nc1ccc2c(c1)C(=O)N(C)[C@@H]1CC[C@H](CC(=O)NCc3ccc(Cl)c(Cl)c3)O[C@@H]1CO2` was tested. Which cytotoxicity call did it give?
**A.** inactive

**Q.** `C[C@@H]1CN([C@@H](C)CO)C(=O)Cc2cc(NC(=O)Cc3cn(C)c4ccccc34)ccc2O[C@@H]1CN(C)CC1CCCCC1` was tested. Which cytotoxicity call did it give?
**A.** active

**Q.** With `COC(=O)[C@@H](N)Cc1ccc(O)c(O)c1` as the compound, how does the cytotoxicity call read?
**A.** inactive

**Q.** How did the cytotoxicity call turn out when `N[C@@H](C(=O)O)c1ccc(O)cc1` was run?
**A.** inactive

**Q.** Which cytotoxicity call does the source give for `C[C@H]1CN([C@@H](C)CO)C(=O)c2ccccc2-c2ccccc2CO[C@@H]1CN(C)C(=O)Nc1ccc(-c2ccccc2)cc1` here?
**A.** inactive

**Q.** With `C[C@@H]1CCCCO[C@@H](CN(C)C(=O)Nc2cccc3ccccc23)[C@@H](C)CN([C@H](C)CO)C(=O)c2cc(NS(=O)(=O)c3cn(C)cn3)ccc2O1` as the compound, how does the cytotoxicity call read?
**A.** inactive

**Q.** With `C[C@H]1CN([C@@H](C)CO)C(=O)c2cccc(NC(=O)C3CC3)c2O[C@@H]1CN(C)S(=O)(=O)c1ccccc1` as the compound, how does the cytotoxicity call read?
**A.** inactive

**Q.** `O=C(CCCCCCC(=O)Nc1ccc([C@H]2C[C@@H](CSc3nc(-c4ccccc4)c(-c4ccccc4)o3)O[C@H](c3ccccc3)O2)cc1)NO` was tested. Which cytotoxicity call did it give?
**A.** inactive

**Q.** `COc1ccc(COCC23Oc4ccccc4[C@H]([C@H]2COC(=O)NCCCCCC(=O)NO)n2c(c4c(c(C(C)=O)c2=O)C(=O)N(C)C4=O)N3C)cc1` was tested. Which cytotoxicity call did it give?
**A.** inactive

**Q.** How did the cytotoxicity call turn out when `C[C@@H]1CCCCO[C@H](CN(C)Cc2ccc(C(F)(F)F)cc2)[C@H](C)CN([C@H](C)CO)C(=O)c2cc(NC(=O)NC3CCCCC3)ccc2O1` was run?
**A.** active

**Q.** For `Cc1ccc(S(=O)(=O)N(C)C[C@H]2OCCCC[C@@H](C)Oc3ccc(NC(=O)Nc4ccc(C(F)(F)F)cc4)cc3C(=O)N([C@@H](C)CO)C[C@@H]2C)cc1`, which cytotoxicity call is on record?
**A.** active

**Q.** How did the cytotoxicity call turn out when `C[C@@H]1CN([C@H](C)CO)C(=O)c2cccc(NC(=O)c3ccncc3)c2O[C@H]1CN(C)C(=O)Nc1ccc2c(c1)OCO2` was run?
**A.** inactive

**Q.** How did the cytotoxicity call turn out when `COc1ccc(S(=O)(=O)N(C)C[C@H]2Oc3ccc(NC(=O)Cc4ccccc4)cc3CC(=O)N([C@H](C)CO)C[C@@H]2C)cc1` was run?
**A.** inactive

**Q.** How did the cytotoxicity call turn out when `COc1ccc(S(=O)(=O)N(C)C[C@@H]2OCCCC[C@@H](C)Oc3ccc(NC(=O)Nc4c(C)noc4C)cc3C(=O)N([C@@H](C)CO)C[C@H]2C)cc1` was run?
**A.** inactive

**Q.** With `COc1ccc(NC(=O)Nc2ccc3c(c2)C(=O)N([C@@H](C)CO)C[C@@H](C)[C@H](CN(C)Cc2ccc(C(F)(F)F)cc2)OCCCC[C@H](C)O3)cc1` as the compound, how does the cytotoxicity call read?
**A.** inactive

**Q.** For `C[C@H]1CN([C@@H](C)CO)C(=O)c2cc(C#CCc3ccccc3)cnc2O[C@H]1CN(C)C(=O)Cc1cccnc1`, which cytotoxicity call is on record?
**A.** inactive

**Q.** How did the cytotoxicity call turn out when `C[C@@H]1CN([C@H](C)CO)C(=O)c2cc(NC(=O)Nc3ccc(F)cc3)ccc2O[C@@H](C)CCCCO[C@H]1CN(C)Cc1ccc2c(c1)OCO2` was run?
**A.** active

**Q.** With `COc1ccc(S(=O)(=O)N(C)C[C@@H]2OCCCC[C@@H](C)Oc3ccc(NS(=O)(=O)c4cn(C)cn4)cc3C(=O)N([C@H](C)CO)C[C@H]2C)cc1` as the compound, how does the cytotoxicity call read?
**A.** inactive

**Q.** How did the cytotoxicity call turn out when `O=C(C[C@H]1CC[C@H]2[C@@H](COC[C@@H](O)CN2C(=O)Nc2ccc(F)cc2)O1)NCCCN1CCOCC1` was run?
**A.** inactive

**Q.** How did the cytotoxicity call turn out when `CC(C)=CCc1c2c(c3occ(-c4ccc(O)cc4)c(=O)c3c1O)C=CC(C)(C)O2` was run?
**A.** inactive

**Q.** For `NC(=O)CC[C@@H](N)C(=O)O`, which cytotoxicity call is on record?
**A.** inactive

**Q.** `CCCNCC(O)COc1ccccc1C(=O)CCc1ccccc1.Cl` (configuration not stated) was tested. Which cytotoxicity call did it give?
**A.** active

**Q.** How did the cytotoxicity call turn out when `O=C(N[C@@H](c1ccc(-c2ccccc2)cc1)c1cnccn1)C1CCN(CCOc2ccc(F)cc2)CC1` was run?
**A.** active

**Q.** How did the cytotoxicity call turn out when `C[C@H]1CN([C@@H](C)CO)C(=O)Cc2cc(NC(=O)Cc3ccccc3)ccc2O[C@@H]1CN(C)S(C)(=O)=O` was run?
**A.** inactive

**Q.** With `COc1ccc(CN(C)C[C@@H]2Oc3c(NC(=O)c4ccc(-c5nccs5)cc4)cccc3C(=O)N([C@H](C)CO)C[C@@H]2C)cc1` as the compound, how does the cytotoxicity call read?
**A.** inactive

**Q.** How did the cytotoxicity call turn out when `C[C@H](CO)N1C[C@H](C)[C@@H](CN(C)C(=O)NC2CCCCC2)OCCCC[C@H](C)Oc2ccc(NC(=O)CCC(F)(F)F)cc2C1=O` was run?
**A.** inactive

**Q.** For `C[C@@H]1CN([C@@H](C)CO)C(=O)c2cc(NC(=O)Cc3cn(C)c4ccccc34)ccc2O[C@H]1CN(C)Cc1ccc(Oc2ccccc2)cc1`, which cytotoxicity call is on record?
**A.** inactive
